Measurements: PubChem BioAssay (EPA / NIEHS)
Activity calls are given as the source filed them. How the source made its calls: active means hit-call score of the fitted dose curve at least 0.9, where 1 is the maximum; inactive means score below 0.9.

What was measured:
[1] = ATG_EGR_CIS: Attagene CIS-FACTORIAL HepG2 Assay for human Early Growth Response 1 (EGR1) (AID 2282938); conditions: HepG2 Attagene CIS-FACTORIAL EGR reporter mRNA; actives raise or lower the signal
Summary of the method: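 Endogenous TF activity in HepG2 liver cells was gauged through cis-promoter reporter constructs transiently transfected. After 24 h dosing, reporter mRNA was quantified by RT-PCR and capillary electrophoresis, and curves fitted in both directions versus DMSO.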

[2] = ATG_M_19_CIS: Attagene CIS-FACTORIAL HepG2 Assay for M19 Transcription Factor (Internal Marker) (AID 2282939); conditions: HepG2 Attagene CIS-FACTORIAL M19 internal marker reporter; actives raise or lower the signal
Summary of the method: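 Internal marker readout, fitted in both directions against DMSO, from HepG2 cells carrying transfected cis-element reporter constructs; RT-PCR and capillary electrophoresis of reporter mRNA after 24 h exposure.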

[3] = ATG_ERE_CIS: Attagene CIS-FACTORIAL HepG2 Assay for Estrogen Response Element (ERE) (AID 2282940); conditions: HepG2 ERE cis-reporter, Attagene RNA transcript; actives raise or lower the signal
Summary of the method: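 After 24 h compound treatment, RNA from transfected HepG2 cells was reverse-transcribed, reporter cDNA PCR-amplified, FAM-labelled, HpaI-cut and resolved by capillary electrophoresis. ERE-driven cis reporter transcripts reflect endogenous factors; gain or loss scored against DMSO.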

[4] = ATG_Ets_CIS: Attagene CIS-FACTORIAL HepG2 Assay for human Erythroblast Transformation Specific (ETS) (AID 2282941); conditions: HepG2 ETS cis-reporter transcription; AC50: actives raise or lower the signal unless noted; outcome: actives raise or lower the signal unless noted
Summary of the method: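 RT-PCR/capillary electrophoresis fluorescence read-out of reporter mRNA; HepG2 transient multi-reporter transfection; 24 h compound exposure; gain or loss of signal fitted bidirectionally relative to DMSO.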

[5] = target: Hepatocyte nuclear factor 3-beta (Homo sapiens) (UniProt Q9Y261); assay: ATG_FoxA2_CIS: Attagene CIS-FACTORIAL HepG2 Assay for human Forkhead box A2 (FOXA2) (AID 2282942); conditions: HepG2 cis-reporter transcription factor activity, 24 h; actives raise or lower the signal
Hepatocyte nuclear factor 3-beta (Homo sapiens), sequence (Q9Y261 whole entry, looked up): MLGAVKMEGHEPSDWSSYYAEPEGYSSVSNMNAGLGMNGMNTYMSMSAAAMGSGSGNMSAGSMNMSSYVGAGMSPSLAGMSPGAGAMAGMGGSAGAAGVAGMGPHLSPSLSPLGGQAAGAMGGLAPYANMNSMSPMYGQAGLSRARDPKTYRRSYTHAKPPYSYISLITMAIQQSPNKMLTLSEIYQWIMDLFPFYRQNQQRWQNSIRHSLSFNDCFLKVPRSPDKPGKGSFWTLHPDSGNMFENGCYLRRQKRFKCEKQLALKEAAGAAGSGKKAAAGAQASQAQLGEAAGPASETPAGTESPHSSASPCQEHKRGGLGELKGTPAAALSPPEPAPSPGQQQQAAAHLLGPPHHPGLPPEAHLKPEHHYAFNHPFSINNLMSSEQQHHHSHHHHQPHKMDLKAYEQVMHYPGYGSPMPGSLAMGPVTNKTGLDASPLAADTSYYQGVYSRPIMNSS
Summary of the method: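 Endogenous transcription factor activity was read in HepG2 cells carrying transiently transfected cis-promoter reporter units. After 24 h dosing, reporter mRNA was quantified by RT-PCR and capillary electrophoresis, and values fitted bidirectionally versus DMSO.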

[6] = ATG_FoxO_CIS: Attagene CIS-FACTORIAL HepG2 Assay for human Forkhead box O (FoxO) (AID 2282943); conditions: HepG2 Attagene cis-reporter, FoxO element, mRNA; actives raise or lower the signal
Summary of the method: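 Transfected HepG2 reporter cells exposed to test chemical for 24 h; reporter RNA measured by reverse transcription, PCR and fluorescent capillary electrophoresis; curves fitted for increases and decreases against DMSO.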

[7] = ATG_GATA_CIS: Attagene CIS-FACTORIAL HepG2 Assay for human GATA Binding Protein (AID 2282944); conditions: HepG2 GATA cis-element reporter, Attagene multiplex mRNA; actives raise or lower the signal
Summary of the method: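 Reporter transcripts from a GATA cis-regulated unit, among multiplexed reporters in transfected HepG2 cells, were measured by RT-PCR with capillary electrophoresis after 24 h dosing. Induction or loss scored relative to DMSO.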

[8] = ATG_GLI_CIS: Attagene CIS-FACTORIAL HepG2 Assay for human Zinc Finger Protein GLI1 (AID 2282945); conditions: HepG2, Attagene cis-factorial reporter mRNA, GLI element; actives raise or lower the signal
Summary of the method: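 Transiently transfected HepG2 cells report endogenous transcription factor activity via cis-element-driven reporter units. After 24 h compound exposure, reporter mRNA was measured by RT-PCR with capillary electrophoresis; bidirectional fitting against DMSO baseline.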

[9] = target: Bile acid receptor (Homo sapiens) (UniProt Q96RI1); assay: ATG_IR1_CIS: Attagene CIS-FACTORIAL HepG2 Assay for human Nuclear Receptor Subfamily 1 Group H Member 4 (NR1H4), IR1 submotif (AID 2282946); conditions: IR1 reporter transcription, actives raise or lower the signal
Bile acid receptor (Homo sapiens), sequence (Q96RI1 whole entry, looked up): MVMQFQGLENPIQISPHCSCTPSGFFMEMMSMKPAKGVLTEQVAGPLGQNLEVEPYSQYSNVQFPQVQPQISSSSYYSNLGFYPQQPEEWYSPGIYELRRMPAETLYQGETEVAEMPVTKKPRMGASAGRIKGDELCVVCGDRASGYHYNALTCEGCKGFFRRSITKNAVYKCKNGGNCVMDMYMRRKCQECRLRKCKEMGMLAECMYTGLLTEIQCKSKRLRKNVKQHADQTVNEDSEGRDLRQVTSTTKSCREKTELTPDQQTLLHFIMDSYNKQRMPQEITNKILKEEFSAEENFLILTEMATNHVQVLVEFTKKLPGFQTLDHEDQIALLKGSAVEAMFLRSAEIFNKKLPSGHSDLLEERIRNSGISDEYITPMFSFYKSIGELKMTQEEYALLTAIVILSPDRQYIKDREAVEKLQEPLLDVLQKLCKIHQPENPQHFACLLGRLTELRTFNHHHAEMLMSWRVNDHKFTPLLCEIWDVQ
Summary of the method: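 Fluorescence of capillary-separated, HpaI-digested RT-PCR reporter products gave IR1-element mRNA induction in HepG2 cells 24 h after dosing. Endogenous transcription factors drove the cis-regulated reporters; activity was fitted bidirectionally against DMSO.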

[10] = ATG_GRE_CIS: Attagene CIS-FACTORIAL HepG2 Assay for human Glucocorticoid Response Elements (GRE) (AID 2282947); conditions: HepG2 GRE cis-reporter, Attagene multiplex mRNA; AC50: actives raise or lower the signal unless noted; outcome: actives raise or lower the signal unless noted
Summary of the method: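 Fluorescence intensity of reporter-specific cDNA fragments, separated by capillary electrophoresis, provides the signal. Constructs carry cis-regulating promoters in transiently transfected HepG2 liver cells; 24 h incubation; fitting is bidirectional against DMSO.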

Measured: AC50

O=C1c2ccccc2C(=O)c2c(O)c(O)cc(O)c21
active: [3] 2.42 µM
inactive: all other assays above

CC[N+](CC)(CC)Cc1ccccc1
inactive: all assays above

CCCCCCCCC(C)=O
inactive: all assays above

Clc1ccc(Nc2nnc(Cc3ccncc3)c3ccccc23)cc1
active: [1] 16 µM
inactive: all other assays above

CC1=NN(c2ccccc2)C(=O)C1
inactive: all assays above

O=C(O)CN(CCCN(CC(=O)O)CC(=O)O)CC(=O)O
active: [1] 6.32 µM
inactive: all other assays above

C=CCOCC(CO)(CO)CO
inactive: all assays above

FC(F)(F)C1(F)C(F)(F)C(F)(F)C(F)(F)C1(F)F
inactive: all assays above

CCCCCCCCCCCCCC[n+]1ccccc1
active: [1] 2.52 µM | [5] 18.2 µM
inactive: all other assays above

O=C(Nc1cccc([N+](=O)[O-])c1)c1cc2ccccc2cc1O
active: [3] 3.32 µM
not listed: [9]
inactive: all other assays above

Cc1ccc(C(=O)c2ccccc2)cc1
active: [3] 27.2 µM
inactive: all other assays above

Cn1sccc1=O
active: [1] 165 µM | [8] 148 µM
inactive: all other assays above

Cc1ccccc1C(OCCN(C)C)c1ccccc1 (configuration not stated)
inactive: all assays above

C=CC(=O)OCCC(F)(F)C(F)(F)C(F)(F)C(F)(F)C(F)(F)C(F)(F)C(F)(F)C(F)(F)F
active: [3] 22.6 µM
inactive: all other assays above

FC(OC(F)(F)C(F)(F)C(F)(F)F)C(F)(F)F (configuration not stated)
inactive: all assays above

CC1=CC(=O)c2ccccc2C1=O
inactive: all assays above

CCN(CCC#N)c1ccccc1
inactive: all assays above

C[C@]12CC[C@@H]3c4ccc(O)cc4CC[C@H]3[C@@H]1CC[C@@H]2OC(=O)CCC1CCCC1
active: [3] 0.0823 µM | [6] 177 µM | [8] 100 µM
inactive: all other assays above

COc1ccccc1NC(=O)c1cc2ccccc2cc1O
active: [1] 52.9 µM | [4] 46.5 µM | [6] 100 µM | [7] 41.1 µM | [8] 60.7 µM | [10] 100 µM
inactive: [2] | [3] | [5]

OCC(F)(F)C(F)(F)C(F)(F)C(F)(F)C(F)(F)C(F)(F)C(F)(F)C(F)(F)C(F)(F)C(F)(F)C(F)(F)F
active: [3] 72.3 µM
not listed: [9]
inactive: all other assays above

O=C(O)CCC(F)(F)C(F)(F)C(F)(F)C(F)(F)C(F)(F)F
inactive: all assays above

FC(F)(F)C(F)(F)C(F)(F)C(F)(F)I
inactive: all assays above

O=C(F)C(F)(F)C(F)(F)C(F)(F)C(=O)F
inactive: all assays above
